Values joined by “and” are separate entries in the source; they are usually repeats but may differ in a detail not shown here. Equal entries are not always repeated. Records with an inconclusive call do not appear. Active and inactive are the calls of the source. Unless noted, calls follow the shape of the dose curve; as a rule, active = well fitted curve in the direction sought with a large enough effect in the repeat runs; inconclusive = weak or mixed curves; inactive = no such curve, though single readings can be large; an effect the other way counts as inactive or inconclusive.
Assays:
[1] = qHTS assay to identify aromatase inhibitors - cell viability counter screen (AID 743084); details: MCF-7 aro ERE viability, CellTiter-Fluor, 24 h; series mostly up to 70.3 µM;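 also: cells stimulated with testosterone during compound exposure; nearly all actives have a fitted effect of over 55% in size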; also: potency is read from the fitted curve at half-maximal effect
[2] = target: Aryl hydrocarbon receptor (Homo sapiens) (UniProt P35869); assay: qHTS assay to identify small molecule that activate the aryl hydrocarbon receptor (AhR) signaling pathway (AID 743085); details: HepG2 AhR-luc (HG2L7.5c1), luciferase, 24 h; series mostly up to 70.3 µM; also: nearly all actives have a fitted effect of over 15% in size; also: potency is read from the fitted curve at half-maximal effect;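 as to activation: HG2L7.5c1 human HepG2 liver cells with stably integrated DRE-driven firefly reporter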
Aryl hydrocarbon receptor (Homo sapiens), sequence (P35869 whole entry, looked up): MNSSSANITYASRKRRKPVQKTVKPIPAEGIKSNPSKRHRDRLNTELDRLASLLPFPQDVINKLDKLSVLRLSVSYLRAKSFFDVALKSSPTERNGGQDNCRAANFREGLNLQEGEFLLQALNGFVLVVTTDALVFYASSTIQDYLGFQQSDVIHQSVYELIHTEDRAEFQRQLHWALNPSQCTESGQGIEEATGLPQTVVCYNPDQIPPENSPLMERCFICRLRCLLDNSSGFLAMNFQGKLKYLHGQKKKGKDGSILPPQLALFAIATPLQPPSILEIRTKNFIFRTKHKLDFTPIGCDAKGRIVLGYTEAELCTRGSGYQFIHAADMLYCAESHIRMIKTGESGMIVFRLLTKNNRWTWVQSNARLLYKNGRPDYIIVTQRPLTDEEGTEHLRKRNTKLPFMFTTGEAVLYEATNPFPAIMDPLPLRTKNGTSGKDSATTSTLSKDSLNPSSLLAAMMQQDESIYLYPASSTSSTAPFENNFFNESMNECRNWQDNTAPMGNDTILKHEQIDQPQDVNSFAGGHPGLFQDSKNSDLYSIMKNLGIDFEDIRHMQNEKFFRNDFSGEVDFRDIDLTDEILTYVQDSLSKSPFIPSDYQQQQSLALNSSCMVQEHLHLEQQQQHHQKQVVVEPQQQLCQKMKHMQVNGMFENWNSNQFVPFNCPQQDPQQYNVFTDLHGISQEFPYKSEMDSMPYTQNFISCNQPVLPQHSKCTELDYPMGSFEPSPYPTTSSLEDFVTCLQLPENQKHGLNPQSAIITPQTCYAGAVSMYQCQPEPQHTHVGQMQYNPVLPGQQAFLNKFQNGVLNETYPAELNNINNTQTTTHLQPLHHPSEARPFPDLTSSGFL
How it was run: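 Compounds were tested in HepG2 hepatocellular carcinoma cells harbouring a stably integrated luciferase gene under control of 20 DREs. Increased reporter signal after 24 h treatment at 37C was taken as AhR activation.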

[3] = qHTS assay to identify small molecule that activate the aryl hydrocarbon receptor (AhR) signaling pathway - cell viability counter screen (AID 743086); details: HepG2-AhR-luc viability, CellTiter-Fluor, 24 h; series mostly up to 70.3 µM; also: nearly all actives have a fitted effect of over 45% in size; also: potency is read from the fitted curve at half-maximal effect
How it was run: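 Cytotoxicity counter screen: CellTiter-Fluor signal (30 min, 37 C) in 4000 HepG2 cells/well carrying the DRE-luciferase reporter, following 24 h compound exposure at 37 C.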

[4] = target: Peroxisome proliferator-activated receptor gamma (Homo sapiens) (UniProt P37231); assay: qHTS assay to identify small molecule agonists of the peroxisome proliferator-activated receptor gamma (PPARg) signaling pathway (AID 743094; active = well fitted activation curve with a large enough effect in the signal ratio in the repeat runs, not every such curve was filed as active; the % refers to the signal ratio); details: HEK293H PPARg-UAS-bla, beta-lactamase FRET ratio, 17 h; series mostly up to 57 µM
Peroxisome proliferator-activated receptor gamma (Homo sapiens), sequence (P37231 whole entry, looked up): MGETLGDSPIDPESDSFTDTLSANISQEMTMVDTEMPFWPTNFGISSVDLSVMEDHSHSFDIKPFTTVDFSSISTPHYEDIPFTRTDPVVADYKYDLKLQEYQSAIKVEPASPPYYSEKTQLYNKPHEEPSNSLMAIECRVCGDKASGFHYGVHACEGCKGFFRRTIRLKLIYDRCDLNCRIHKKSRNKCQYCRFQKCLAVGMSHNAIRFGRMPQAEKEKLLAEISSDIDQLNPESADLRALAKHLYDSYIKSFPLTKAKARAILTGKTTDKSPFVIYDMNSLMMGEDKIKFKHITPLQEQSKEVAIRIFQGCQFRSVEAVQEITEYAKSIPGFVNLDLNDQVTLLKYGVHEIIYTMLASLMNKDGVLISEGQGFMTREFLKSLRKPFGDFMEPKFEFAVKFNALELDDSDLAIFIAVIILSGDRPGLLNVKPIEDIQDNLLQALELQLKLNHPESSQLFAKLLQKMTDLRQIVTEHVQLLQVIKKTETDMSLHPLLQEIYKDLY
How it was run: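 HEK293H PPARg-bla cells, 5 h settle at 37C/5% CO2; compound (DMSO) 17 h, 37C; B/G FRET substrate 1 h RT; fluorescence intensity read-out. qHTS format.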

[5] = qHTS assay for small molecule agonists of the antioxidant response element (ARE) signaling pathway (AID 743202; active = well fitted activation curve with a large enough effect in the signal ratio in the repeat runs, not every such curve was filed as active; the % refers to the signal ratio; also: potency is read from the fitted curve at half-maximal effect); details: HepG2 ARE-bla reporter, beta-lactamase FRET, 16 h; series mostly up to 73.3 µM
How it was run: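 Beta-lactamase reporter activity, read as fluorescence intensity, reflects ARE/Nrf2 pathway induction in HepG2 cells after 16 h compound exposure at 37 C; substrate loading was 2 h at room temperature.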

[6] = qHTS assay for small molecule agonists of the antioxidant response element (ARE) signaling pathway - cell viability counter screen (AID 743203; calls by dose curve; also: nearly all actives have a fitted effect of over 55% in size; also: potency is read from the fitted curve at half-maximal effect); details: ARE-bla HepG2 viability, CellTiter-Glo luminescence, 16 h; series mostly up to 73.3 µM
How it was run: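 Luminescence read-out (CellTiter-Glo, 30 min at room temperature) measured cell viability in the same wells as the ARE beta-lactamase reporter. HepG2 ARE-bla cells were treated with compounds for 16 hrs at 37C/5% CO2.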

[7] = qHTS assay for small molecule activators of the heat shock response signaling pathway - cell viability counter screen (AID 743209); details: HSE-bla HeLa viability, CellTiter-Glo luminescence, 5 h; series mostly up to 62.6 µM; also: nearly all actives have a fitted effect of over 50% in size
How it was run: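 HSE-bla HeLa; 1500 cells/well; overnight 37 C, 5% CO2; compound 5 h 37 C; LiveBLAzer B/G substrate 2.5 h RT; CellTiter-Glo 30 min RT; luminescence.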

[8] = qHTS assay for small molecule activators of the heat shock response signaling pathway (AID 743210; active = well fitted activation curve with a large enough effect in the signal ratio in the repeat runs, with a control signal flat, not every such curve was filed as active; the % refers to the signal ratio;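 also: HeLa cells with beta-lactamase reporter driven by heat shock elements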); details: HeLa HSE-bla reporter, beta-lactamase ratio, 5 h; series mostly up to 62.6 µM
How it was run: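 Fluorescence from a cleaved B/G FRET substrate (2.5 h, room temp) reports HSE-driven beta-lactamase in HeLa cells treated 5 h at 37 C with DMSO-dissolved compounds.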

[9] = qHTS assay to identify small molecule antagonists of the peroxisome proliferator-activated receptor gamma (PPARg) signaling pathway - cell viability counter screen (AID 743194); details: PPARg-bla HEK293H viability, CellTiter-Glo luminescence, 17 h, co-treated with 50 nM rosiglitazone; series mostly up to 62.6 µM; also: nearly all actives have a fitted effect of over 55% in size; also: potency is read from the fitted curve at half-maximal effect
How it was run: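 Viability was measured as CellTiter-Glo luminescence in GeneBLAzer PPARg UAS-bla HEK293H cells. These cells had been exposed 17 h at 37 C to compounds together with rosiglitazone at 50 nM final, with the beta-lactamase readout taken in the same wells.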

[10] = target: Peroxisome proliferator-activated receptor gamma (Homo sapiens) (UniProt P37231); assay: qHTS assay to identify small molecule antagonists of the peroxisome proliferator-activated receptor gamma (PPARg) signaling pathway (AID 743191; calls by dose curve; also: nearly all actives have a fitted effect of over 30% in size); details: HEK293H PPARg-UAS-bla, beta-lactamase ratio, antagonist, 17 h; series mostly up to 62.6 µM
How it was run: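 Beta-lactamase reporter under UAS control in HEK293H PPARg-bla cells; compound treatment 17 h at 37C. Read-out: fluorescence intensity after 1 h room-temperature incubation with LiveBLAzer B/G FRET substrate.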

Measured: Potency

Cc1c(C)c([N+](=O)[O-])c(C(C)(C)C)c([N+](=O)[O-])c1C
not listed: [9] | [10]
inactive: all other assays above

COc1cccc2c1C(=O)c1c(O)c3c(c(O)c1C2=O)C[C@@](O)(C(C)=O)C[C@@H]3O[C@H]1C[C@H](N)[C@H](O)[C@H](C)O1
active: [1] 10.6 µM and 8.69 µM | [2] 2.45 µM | [3] 5.96 µM and 24.5 µM | [9] 34.9 µM and 33.5 µM | [6] 8.69 µM and 13.3 µM

O=c1[nH]c(=O)n([C@H]2C[C@H](O)[C@@H](CO)O2)cc1F
inactive: [1] | [2] | [3] | [10] | [7] | [8]

COCCOc1cc2cc(C(=O)NC3CCN(C(C)C)CC3)n(CC(=O)Nc3ccc(Cl)cn3)c2cn1
inactive: [1] | [3] | [9] | [5] | [6]
active: [2] 48 µM

[Cl][Pt-2]([Cl])([Cl])[Cl]
active: [5] 48.8 µM
not listed: [4] | [7]
inactive: all other assays above

Cc1cc(-c2ccc(N=Nc3cc(S(=O)(=O)O)c4ccccc4c3N)c(C)c2)ccc1N=Nc1cc(S(=O)(=O)O)c2ccccc2c1N
active: [5] 12.3 µM
not listed: [4] | [7] | [9]
inactive: all other assays above

COC(=O)Nc1nc2ccc(C(=O)c3ccccc3)cc2[nH]1
active: [2] 4.52 µM
not listed: [5] | [6] | [10]
inactive: all other assays above

FC(F)(F)c1cccc(Cl)c1
not listed: [4] | [8] | [10]
inactive: all other assays above

CC1=Nc2ccccc2C1(C)C
not listed: [4] | [8] | [10]
inactive: all other assays above

Cc1c2ccccc2c(C)c2c1ccc1ccccc12
inactive: [1]
active: [2] 8.55 µM and 21.7 µM | [3] 60.5 µM and 48.6 µM | [9] 49 µM | [6] 24.3 µM

C=Cc1cccc(C)c1
not listed: [5] | [10]
inactive: all other assays above

OC[C@@H](O)[C@@H](O)CO
not listed: [9] | [10]
inactive: all other assays above

CCCCC(CC)COC(=O)CCCCC(=O)OCc1ccccc1 (centres undefined)
not listed: [9] | [10]
inactive: all other assays above

O=[N+]([O-])c1cccc(C(F)(F)F)c1
not listed: [9] | [10]
inactive: all other assays above

CCCCCCCC/C=C\CCCCCCCCN
not listed: [6] | [9] | [10]
inactive: all other assays above

O=C1CCc2ccc(OCCCCN3CCN(c4cccc(Cl)c4Cl)CC3)cc2N1
inactive: [1] | [2] | [3]
active: [9] 15 µM | [6] 16.8 µM

C=CCn1c(=O)n(CC=C)c(=O)n(CC=C)c1=O
not listed: [3] | [10]
inactive: all other assays above

Cc1ccc(N/N=c2\c(=O)cc/c(=N\Nc3ccc(S(=O)(=O)O)cc3)c2=O)c(C)c1
active: [1] 27.3 µM | [2] 8.63 µM
not listed: [3]
inactive: all other assays above

O=C(Oc1ccccc1)Oc1ccccc1
not listed: [3]
inactive: all other assays above

Nc1cc(Cl)c(O)c(Cl)c1
inactive: [1] | [3] | [6] | [7]
active: [2] 61.1 µM

CCCC1CCC(=O)CC1
not listed: [3] | [9]
inactive: all other assays above

From PubChem BioAssay (Tox21)
